Results taken from PubChem BioAssay AID504467 (National Center for Advancing Translational Sciences (NCATS), 2011).
The whole screen tested about 330,000 compounds, of which about 7,700 (2.3%) were called active. Entries that show only a call come without a potency. Another 26% or so got no clear call; they are omitted. Calls follow the shape of the dose curve; as a rule, active = well fitted inhibition curve with a large enough effect; inconclusive = small, poorly fitted or top-dose-only effect, or effect the other way; inactive = flat fitted curve, though single readings scatter. Only a selection was taken, and actives are over-represented in it overall.

assay: qHTS screen for small molecules that inhibit ELG1-dependent DNA repair in human embryonic kidney (HEK293T) cells expressing luciferase-tagged ELG1; conditions: HEK293T ELG1-luciferase reporter, luminescence, 16 h, DNA damage induced by 5-fluorouridine; series mostly up to 46.1 µM; also: nearly all actives have a fitted effect of over 55% in size
Summary of the method: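 In this reporter screen, reduction of luminescence relative to DMSO vehicle indicated activity. Compounds and 5-fluorouridine were added together to 2,000 cells per well, incubated for 16 hr at 37 °C, then developed with ONE-Glo.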
Potency is read from the fitted curve at half-maximal effect.

| Structure (SMILES) | Potency |
| --- | --- |
| O=C(C1CCCN(S(=O)(=O)c2ccccc2)C1)N1CCN(c2ccc(F)cc2)CC1 (configuration not stated) | 11.6 µM (active) |
| Cc1ccc(S(=O)(=O)N2CCN(CC(=O)N/N=C/c3cc([N+](=O)[O-])ccc3Cl)CC2)cc1 | inactive |
| COc1ccc(CCNC(=O)CSc2nc3[nH]ncc3c(=O)n2-c2cccc(C(F)(F)F)c2)cc1OC | inactive |
| CC1=C/C(=N\S(=O)(=O)c2ccccc2)C(C(C)C)=CC1=O | inactive |
| COc1ccc(CN(C)C(=O)Cc2c[nH]c3ccccc23)c(OC)c1OC | inactive |
| CN=C(Nc1cccc(S(=O)(=O)N2CCOCC2)c1)c1ccccc1 | inactive |
| CCn1nc(C)c(NC(=O)/C=C/c2ccc(OC)c(COc3ccc(Br)cc3)c2)c1C | 6.51 µM (active) |
| COc1ccc(C2=NN(C(=O)CSc3nc(=O)n4ccc(C)cc4n3)C(c3ccc(C)cc3)C2)cc1 (configuration not stated) | inactive |
| O=C(Nc1ccccc1N1CCOCC1)c1ccc(OCc2cscn2)cc1 | inactive |
| COc1cc(NC(=O)c2[nH]cnc2C(N)=O)cc(C(=O)Nc2cccc(C(F)(F)F)c2)c1 | 5.8 µM (active) |
| COc1cc(OC)cc(-c2c(-c3ccc(F)cc3)c3cc(-c4ccc5cc[nH]c5c4)ccc3n2C)c1 | inactive |
| O=C(C(NS(=O)(=O)c1cccc2nsnc12)c1ccccc1)N1CCN(c2ccccc2)CC1 (configuration not stated) | 16.4 µM (active) |
| CC1CCCCC1NC(=O)Cn1cnc2c1c(=O)n(C)c(=O)n2C (configuration not stated) | inactive |
| COC(=O)[C@]1(C)N[C@H](CN(C)C(=O)c2ccc(C(C)(C)C)cc2)[C@@H]2C(=O)N(C)C(=O)[C@@H]21 | inactive |
| COc1ccc(Cc2nnc(N/N=C/c3ccccc3O)[nH]c2=O)cc1OC | 4.11 µM (active) |
| CC(/C=C/c1ccccc1)=N\NC(=O)C1CC1(C)c1ccccc1 (configuration not stated) | 23.1 µM (active) |
| Cc1ccc(S(=O)(=O)N(C)CC(=O)NCC(c2ccc(F)cc2)N2CCOCC2)cc1 (configuration not stated) | inactive |
| COc1cccc(CNC(=O)C2CCCN(S(=O)(=O)N3CC(C)CC(C)C3)C2)c1 (configuration not stated) | inactive |
| CCOC(=O)CC1C(=O)NCCN1c1nc2c(C)cccn2c(=O)c1/C=C1\SC(=S)N(C(C)CC)C1=O (configuration not stated) | 20.6 µM (active) |
| Cn1c(=O)c2c(SCC(=O)NCC3CCCO3)nc(CC(C)(C)C)nc2n(C)c1=O (configuration not stated) | inactive |
| COc1ccc(OC)c(CNC(=O)Cn2nc(C)c3c(C)n(-c4ccc(C)cc4)nc3c2=O)c1 | 8.2 µM (active) |

| Structure (SMILES) | Potency |
| --- | --- |
| CC1(C)C[C@H]2C3=CCC4[C@@]5(C)CC[C@H](O)[C@](C)(CO)C5CC[C@@]4(C)[C@]3(C)C[C@@H](O)[C@@]2(CO)[C@@H](O)[C@@H]1O (some centres not stated) | inactive |
| CCn1c(=O)c(=O)n(CC)c2cc(S(=O)(=O)N3CCc4ccccc43)ccc21 | inactive |
| Cc1cccc(NS(=O)(=O)c2ccc(C)c(C(=O)NCc3cccnc3)c2)c1 | inactive |
| CN(CC(=O)Nc1ccc(F)c(F)c1F)C(=O)Cn1cnc2c1c(=O)n(C)c(=O)n2C | inactive |
| O=C(NCC1(N2CCCCC2)CCCCC1)c1ccc(NS(=O)(=O)c2ccc(F)cc2)cc1 | inactive |
| Cc1ccc(-c2cc(C(=O)Nc3nn[nH]n3)c3ccccc3n2)c(C)c1 | inactive |
| Cc1ccc(NC(=O)c2cccc(S(=O)(=O)N3CCCc4ccccc43)c2)nc1 | 18.3 µM (active) |
| CCn1ccnc1CN1CCCC(C(=O)c2ccc3c4c(cccc24)CC3)C1 (configuration not stated) | inactive |
| COc1ccccc1C(=O)N(Cc1ccc(C)o1)C1CCS(=O)(=O)C1 (configuration not stated) | inactive |
| COc1ccccc1NC(=O)c1cc(Cl)nc2ccccc12 | inactive |
| CCOC(=O)C1CCN(c2ncnc3c2oc2ccc(Br)cc23)CC1 | inactive |
| N#Cc1ccc(Oc2cc(C(F)(F)F)nc(-c3ccccn3)n2)cc1 | inactive |
| CC1CCCCC1NC(=O)NC(=O)COC(=O)C1=NN(c2ccccc2)C(=O)CC1 (configuration not stated) | inactive |
| COc1ccc(OC)c(C(C)NC(=S)Nc2ccc(S(=O)(=O)Nc3ncccn3)cc2)c1 (configuration not stated) | inactive |
| CCOC(=O)C1=C(C)N=c2s/c(=C\C(=O)OC)c(=O)n2C1c1ccc(OC)cc1 (configuration not stated) | inactive |
| NC(=O)c1ccc(Nc2ccc3c(c2)CCC3)c([N+](=O)[O-])c1 | 11.6 µM (active) |
| COc1ccc(N(Cc2cc3ccc(C)cc3[nH]c2=O)S(=O)(=O)c2ccccc2)cc1 | inactive |
| COC(=O)c1cc2nc(-c3ccccc3)cc(C(F)(F)F)n2n1 | inactive |
| Cc1ccc(NC(=S)NCCN2CCOCC2)cc1 | inactive |
| COc1ccc(S(=O)(=O)N2CCN(C)CC2)c(C)c1 | inactive |
| CS(=O)(=O)c1ccc2nc(NC(=O)C3CCCCC3)sc2c1 | 3.66 µM (active) |

| Structure (SMILES) | Potency |
| --- | --- |
| O=C(CCNC(=O)c1ccc(Br)cc1)NCC(c1ccco1)N1CCCCC1 (configuration not stated) | inactive |
| COc1ccc2c(c1OC)C(=O)OC2c1c(O)nc(SC)n(-c2ccccc2)c1=O (configuration not stated) | inactive |
| CC(C)(C)OC(=O)C1=C(CO)CS[C@@H]2[C@H](NC(=O)Cc3ccccc3)C(=O)N12 | inactive |
| O=S(=O)(NCC1CN(S(=O)(=O)c2ccc3c(c2)OCCO3)C1)c1c(F)cccc1F | inactive |
| COc1cc([N+](=O)[O-])ccc1NC(=S)N1CCN(c2ccccn2)CC1 | inactive |
| CCN1C(=O)[C@@H]2[C@@H](c3ccc(-c4ccc(OC)cc4)c(OC)c3)N3CCC[C@@]3(C(=O)OC)[C@@H]2C1=O | inactive |
| CCOc1ccc(-n2c(SCC(=O)OC)nc3sc4c(c3c2=O)CCN(C)C4)cc1 | inactive |
| CCOc1ccc(NC(=O)COc2ccc(C(=O)N3CCC(C(N)=O)CC3)cc2OC)cc1 | inactive |
| COc1ccc(/C=C/C(=O)OCC(=O)NC2CCCCCC2)cc1OC | inactive |
| CCNS(=O)(=O)c1ccc(CCC(=O)N2CCN(c3ccc(OC)cc3)CC2)cc1 | inactive |
| COc1ccc(CCNc2nc(C)cc(C)n2)cc1OC | inactive |
| Nc1nnnn1/N=C/c1cc([N+](=O)[O-])ccc1O | inactive |
| CCc1ccccc1NC(=O)CN(C)C(=O)c1cc(C2CC2)nn1-c1ccccc1 | inactive |
| CC12CCC(C(=O)N3CCN(c4ncccn4)CC3)(c3nc4ccccc4nc31)C2(C)C (configuration not stated) | 4.11 µM (active) |
| COc1ccc(S(=O)(=O)N2CCN(CC(=O)N3CCOCC3)CC2)cc1OC | inactive |
| CN(CC1CCCO1)S(=O)(=O)c1ccc(C(=O)Nc2ccc([N+](=O)[O-])cc2)cc1 (configuration not stated) | 1.83 µM (active) |
| CC(Sc1nnc(-c2ccccc2F)n1C1CC1)C(N)=O (configuration not stated) | inactive |
| CCCCCCSc1ccc(-c2nc3ccc(Cl)cn3c2NCc2ccccc2)cc1 | inactive |
| COc1cccc(/C=N/Nc2ncc(C(F)(F)F)cc2Cl)c1O | inactive |
| CCOC(=O)CSc1nc2ccc(C)cc2n2cnnc12 | inactive |
